# FBPA Giardia inh – Giardia lamblia aldolase inhibition. A8B2U2. purified Giardia FBPA. Potency, µM (series often up to 59.6 µM), usual class: inhibitors. actives 0.71% (n = 290,000). AID 2451; further: nearly all actives have a fitted effect of over 55% in size
#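 40 nM FBPA preincubated 10 min at RT with compound (up to 57.5 uM final), then substrate plus GAPDH/TPI/NAD/arsenate coupling and diaphorase/resazurin added. Fluorescence read after 20 min at RT, 525/598 nm.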
# RE007 growth inh – less growth of the S. pombe RE007 Vpr strain. S. pombe RE007 Vpr strain, BacTiter-Glo ATP luminescence, 24 h. Potency, µM (doses to about 92.2 µM), hits mostly inhibitors. actives 0.21% (n = 360,000); active means well fitted falling curve with a large enough effect; inconclusive means small, poorly fitted or top-dose-only effect; inactive means no such curve, though single readings can be large or run the other way; further: nearly all actives have a fitted effect of over 50% in size
#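 Fission yeast strain RE007, carrying one chromosomally integrated HIV-1 vpr copy, was seeded at OD 0.01 in PMG+AL medium with 23 nL pinned compound. After 24 h at 30 °C and 99% humidity, viability was read by BacTiter-Glo luminescence.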
# TbPYK inhibitor – T. brucei pyruvate kinase inhibition | actives 0.12% (n = 410,000) | TbPYK enzyme, Kinase-Glo Plus ATP luminescence, 45 min | Potency, µM (top dose mostly 76.8 µM), most hits filed as inhibitors | AID 624173 | Q57TT1; further: nearly all actives have a fitted effect of over 50% in size
#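 Enzyme and substrate buffer are dispensed first and compound is pin-transferred. ADP at 130 uM final then starts the reaction, which runs 45 min at room temperature. Detection reagent is added for 10 min before luminescence is imaged.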
# AmpC detergent – inhibitors of E. coli AmpC beta-lactamase with detergent | P00811 | AmpC hydrolysis of nitrocefin, absorbance 480 nm, 0.01% Triton | Potency, µM (top dose mostly 114 µM), hits mostly inhibitors | actives 0.041% (n = 370,000) | AID 485294; further: nearly all actives have a fitted effect of over 25% in size
#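 20 mM phosphate pH 7.0 + 0.01% (detergent screen) or 0.0001% Triton X-100; 5.3 nM AmpC reagent; cpd preinc 15 min RT; nitrocefin (800 uM stock) to start; A480 q20 s × 4 min; Activity was normalised to no-enzyme and no-compound control wells.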
# AmpC inh no detg – blocks E. coli AmpC beta-lactamase in detergent-free assay; P00811; AmpC nitrocefin hydrolysis, absorbance 480 nm, 0.0001% Triton; Potency, µM (top dose mostly 57.1 µM), usual class: inhibitors; actives 0.52% (n = 330,000); further: nearly all actives have a fitted effect of over 20% in size
#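 20 mM phosphate pH 7.0 + 0.01% (detergent screen) or 0.0001% Triton X-100; 5.3 nM AmpC reagent; cpd preinc 15 min RT; nitrocefin (800 uM stock) to start; A480 q20 s × 4 min; Activity was normalised to no-enzyme and no-compound control wells.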
# LmPK inh – blocks Leishmania mexicana pyruvate kinase activity; Potency, µM (top dose mostly 57.5 µM), most hits filed as inhibitors; actives 0.37% (n = 290,000); purified LmPK, Kinase-Glo ATP luminescence, 1 h
# Target sequence (Q27686 whole entry, looked up): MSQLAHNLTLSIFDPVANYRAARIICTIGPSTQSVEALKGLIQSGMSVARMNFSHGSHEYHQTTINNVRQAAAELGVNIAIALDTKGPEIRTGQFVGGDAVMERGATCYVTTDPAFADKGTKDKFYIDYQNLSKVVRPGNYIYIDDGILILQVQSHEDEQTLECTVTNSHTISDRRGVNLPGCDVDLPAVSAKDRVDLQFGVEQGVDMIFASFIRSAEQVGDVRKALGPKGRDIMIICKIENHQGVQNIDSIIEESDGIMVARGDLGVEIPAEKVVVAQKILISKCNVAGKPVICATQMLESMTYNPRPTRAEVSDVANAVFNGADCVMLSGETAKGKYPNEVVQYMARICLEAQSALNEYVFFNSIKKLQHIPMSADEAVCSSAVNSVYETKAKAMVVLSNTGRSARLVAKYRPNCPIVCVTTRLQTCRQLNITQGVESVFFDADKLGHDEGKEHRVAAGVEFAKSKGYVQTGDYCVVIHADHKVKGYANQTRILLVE
#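 In 50 mM imidazole pH 7.2 with 7 mM MgCl2, LmPK (0.1 nM) turned over PEP (0.5 mM) and ADP (0.1 mM) for 1 h at room temperature. Luciferase read-out of ATP.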
# A number is an active result; . = inactive; ? = inconclusive; / = no result given; [ ] = dose if it differs, or a comment. Hits are enriched below; roughly 1.4% of the tested compounds scored in any of these assays. Unless noted, the call rests on the fitted dose curve; in most records, active means well fitted curve in the direction sought with a large enough effect; inconclusive means small, poorly fitted or top-dose-only effect, or another doubt; inactive means no such curve, though single readings can be large; an effect the other way counts as inactive or inconclusive.
SMILES,FBPA Giardia inh,RE007 growth inh,TbPYK inhibitor,AmpC detergent,AmpC inh no detg,LmPK inh
CN(C)CCNC(C(=O)Nc1cccc(S(=O)(=O)N2CCOCC2)c1)c1ccccc1 (stereo not drawn),/,.,.,.,.,/
C(=C\c1ccc2ccccc2n1)/c1ccccc1,?,?,.,.,.,13µM
O=C(N/N=C/c1c(Cl)cccc1Cl)c1n[nH]c2c1CCCC2,.,.,.,.,.,.
CC(C)CC(NC(=O)CNC(=O)C(Cc1ccc(O)cc1)NC(=O)C(CO)NC(=O)C(Cc1c[nH]c2ccccc12)NC(=O)C(Cc1cnc[nH]1)NC(=O)C1CCC(=O)N1)C(=O)NC(CCCN=C(N)N)C(=O)N1CCCC1C(=O)NCC(N)=O (stereo not drawn),/,/,.,/,/,/
Cc1csc(C(=O)O)c1-n1cccc1,.,.,.,.,0.28µM,.
O=C(NC1CCCCC1)c1cc2ccccc2cc1O,?,?,.,.,20µM,.
CC1CCN(S(=O)(=O)c2ccc3c(c2)CCN3C(=O)Nc2ccccc2Br)CC1,/,/,.,.,/,/
Nc1ncnc2c1ncn2[C@@H]1O[C@H](COP(=O)(O)O)[C@@H](O)[C@@H]1O,.,/,/,/,/,/
Nc1ccc2c(c1)C(=O)C(=O)c1ccccc1-2,?,25µM,?,.,.,?
Cc1noc(C)c1S(=O)(=O)N1CCCC(C(=O)Nc2ccc(C(C)C)cc2)C1 (stereo not drawn),/,/,.,.,/,/
N#CC1C(=O)c2ccccc2C1c1ccccc1 (stereo not drawn),/,8.9µM,.,/,/,/
COC(=O)c1cc(NC(=O)c2cccc(C(F)(F)F)c2)c(=O)oc1C/C=N/OCc1cccc(Cl)c1Cl,.,.,.,.,7.9µM,.
Cc1cc(C)cc(N2C(=O)C=CC2=O)c1,/,3.2µM,13µM,/,/,/
CCOC(=O)C1=C(Cc2ccc(OC)cc2)C(=O)c2ccccc2C1=O,1.4µM,.,?,.,.,.
CC(C)(C)C(=O)NC(NC(=S)Nc1sc2c(c1C#N)CCCC2)C(Cl)(Cl)Cl (stereo not drawn),/,.,.,.,1.1µM,.
COc1ccc(/C(C#N)=C/c2ccccn2)cc1,.,/,.,.,.,8.9µM
COc1cccc(C(C[N+](=O)[O-])c2c(C)[nH]n(-c3ccccc3)c2=O)c1 (stereo not drawn),12.6µM,?,.,.,.,.
COc1ccc(-c2n[nH]c(=S)n2/N=C/c2cccn2C)cc1,.,.,2.5µM,.,.,.
CCOc1ccc(C(=O)NC(=S)Nc2ccc(NC(=O)CC)cc2)cc1[N+](=O)[O-],.,/,.,?,.,.
COc1cccc(-c2csc(-c3c(N)c(C(=O)c4ccccc4)n4ccccc34)n2)c1,/,/,.,.,/,/
Cc1c(Cl)cccc1NC(=O)CCS(=O)(=O)c1ccc2c(c1)CC(C)N2C(=O)C1CC1 (stereo not drawn),/,/,.,.,/,/
CCOc1ccc(NC(=O)Cn2nc(-c3ccccc3Cl)n(CC)c2=S)cc1,.,.,.,.,.,.
O=[N+]([O-])c1ccc(Oc2ccc(N=C=S)cc2)cc1,/,/,.,/,/,/
Cc1ccc(NC2=C/C(=N\S(=O)(=O)c3cccs3)c3ccccc3C2=O)c(C)c1,?,.,.,.,?,.
Cc1ccc(N/N=C/c2c(C)c(C#N)c(=O)n(C)c2O)cc1C,13µM,.,.,.,.,.
SMILES,FBPA Giardia inh,RE007 growth inh,TbPYK inhibitor,AmpC detergent,AmpC inh no detg,LmPK inh
COc1ccc(N(CC(=O)N2CCCCC2)S(=O)(=O)c2ccccc2)c(OC)c1,.,.,.,.,8.9µM,.
O=C(COc1ccc(Cl)cc1)Nc1ccc2nc(SCC(=O)N3CCCC3)sc2c1,/,/,.,.,/,/
CCCCCC(O)CCc1n[nH]c(=S)n1-c1ccccc1 (stereo not drawn),.,.,4.5µM,.,.,?
CC(C)C(NC(=O)c1ccc2c(c1)OCO2)C(=O)N/N=C/c1cccs1 (stereo not drawn),.,.,.,.,.,.
CNC(CC(=O)c1ccc([N+](=O)[O-])cc1)C(Cl)(Cl)Cl (stereo not drawn),.,13µM,13µM,.,.,.
Nc1c(N(CCC2=CCCCC2)C(=O)CCCOc2ccccc2)c(=O)[nH]c(=O)n1Cc1ccccc1,/,.,.,?,14µM,/
COc1ccc(-c2ccnc(-c3ccc(OCCCF)cc3)n2)cc1,.,.,.,.,?,.
Cc1ccsc1/C=N/NC(=O)c1ccc2c(c1)OCCO2,.,.,.,.,.,22µM
O=C(Nc1ccccn1)c1nc(-c2ccccc2)n(-c2ccccc2)n1,.,.,.,.,.,.
c1nc(NC2CCCCCC2)c2[nH]cnc2n1,.,.,.,.,.,.
COc1ccc(C(=O)c2cn(CC(=O)Nc3ccc4c(c3)OCCO4)c3ccc(OC)cc3c2=O)cc1,/,/,.,.,/,/
Cc1ccc(-c2noc(-c3ccccc3NC(=O)C3CC(=O)N(c4ccc(C)cc4)C3)n2)cc1 (stereo not drawn),/,/,.,.,/,/
Cc1cc(N2C(=O)C=CC2=O)c([N+](=O)[O-])cc1C,.,?,28µM,.,.,?
Cc1nn(-c2ccccc2)c(C)c1/C=N/n1c(-c2ccccc2Br)n[nH]c1=S,.,.,?,.,.,12.6µM
Fc1ccc(CNc2cc(-c3ccccc3)nc3nncn23)cc1,/,/,.,.,/,/
COc1cccc(/C=C2/CCC(CN(C)C)C2=O)c1 (stereo not drawn),/,8.9µM,.,/,/,/
O=C(COC(=O)CSc1ccc([N+](=O)[O-])cc1)NC1CCCCCCC1,/,.,.,?,32µM,/
Cc1cc(C)c2c(=O)n(CC(=O)N3CCC(N4CCCCC4)CC3)sc2n1,.,?,?,56µM,20µM,.
CC(C)(C)C1=CC(=O)C(N2CCOCC2)=CC1=O,1.77µM,.,.,.,.,.
COc1cc(C)ccc1OCCSc1nc2ccc(NC(C)=O)cc2s1,/,/,.,.,/,/
O=C(O/N=C1/CCCc2occc21)c1ccccc1,.,.,.,.,.,12.6µM
Cc1ccc(N2C(=O)C3C4C=CC(CC4)C3C2=O)cc1[N+](=O)[O-] (stereo not drawn),.,.,.,?,.,.
COc1ccc(/C=C/C(=O)N2CCC(c3nc4ccccc4o3)CC2)cc1OC,/,/,.,.,/,/
COc1ccc(NC(=O)/C(Cl)=C(/Cl)S(=O)Cc2ccccc2)cn1 (stereo not drawn),.,45µM,.,.,.,.
